High-throughput results: PubChem BioAssay, National Center for Advancing Translational Sciences (NCATS)
Sampled rows, rich in hits. Any-hit rate of the full collection: about 5.2%.
VDR inhibitor: inhibitors of human vitamin D receptor; P11473; VDR-SRC2-3 peptide fluorescence polarization, 2 h; Potency, µM, most hits filed as inhibitors; 0.93% of 400,000 active
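Compounds are added to VDR with labelled SRC2-3 coactivator peptide and held 2 h at room temperature. Inhibition of the VDR–peptide interaction is then read as a change in fluorescence polarization.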
Sfp PPTase inh: Sfp phosphopantetheinyl transferase inhibition; Q9F4F7; Biochemical Sfp PPTase activity, qHTS; Potency, µM, hits mostly inhibitors; 3.5% of 310,000 active; AID 1490;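 further: the enzyme is Sfp with the accession as filed and its product quenches rhodamine fluorescence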
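With Hepes-Na pH 7.6 buffer containing 10 mM MgCl2, Sfp (15 nM) modified BHQ-2-YbbR (12.5 uM) using rhodamine-CoA (5 uM). Two reads 30 minutes apart at 525/598 nm yielded each well's rate.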
PLK1 PBD inh: inhibitors of human PLK1 polo-box domain binding; Plk1 PBD binding of FITC phosphopeptide, fluorescence polarization; Potency, µM, usual class: inhibitors; AID 720504; P53350; 2.8% of 360,000 active; further: series mostly up to about 57 µM; nearly all actives have a fitted effect of over 65% in size
TrxR1 substrate: rat thioredoxin reductase 1 substrate activity | Potency, µM (series often up to 114 µM) | purified TrxR1 substrate turnover, NADPH consumption readout | O89049 | 0.01% of 390,000 active; further: nearly all actives have a fitted effect of over 50% in size
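Rat TrxR1, dispensed at 90 nM, was prereduced with 400 uM NADPH (final) for 5 min at ~22 deg C, then incubated with compound 15 min before 400 uM selenite. A first-read NADPH fluorescence drop versus no-compound background flagged substrates.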
IDH1 R132H inh: blocks human mutant IDH1 R132H enzyme; O75874; AID 602179; IDH1-R132H enzyme, NADPH consumption, diaphorase/resazurin fluorescence; Potency, µM (series often up to 76.6 µM), hits mostly inhibitors; 0.093% of 390,000 active; further: nearly all actives have a fitted effect of over 65% in size
Target sequence (O75874 whole entry R132H, stated change not applied): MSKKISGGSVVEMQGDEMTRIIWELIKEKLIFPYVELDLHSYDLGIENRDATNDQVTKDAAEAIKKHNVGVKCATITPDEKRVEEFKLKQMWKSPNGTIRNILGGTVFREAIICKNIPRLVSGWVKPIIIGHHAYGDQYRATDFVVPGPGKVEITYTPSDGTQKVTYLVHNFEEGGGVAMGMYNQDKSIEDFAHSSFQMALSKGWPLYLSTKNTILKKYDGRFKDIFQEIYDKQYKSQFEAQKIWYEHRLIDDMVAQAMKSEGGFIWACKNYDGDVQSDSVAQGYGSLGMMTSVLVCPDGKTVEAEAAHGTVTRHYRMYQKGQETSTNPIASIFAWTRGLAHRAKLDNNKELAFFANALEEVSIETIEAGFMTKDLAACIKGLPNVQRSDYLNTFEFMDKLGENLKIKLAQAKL
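IDH1-R132H (0.5 ug/mL) preincubated 30 min with compound, then NADPH (0.016 mM) and alpha-KG (2 mM) added; 80 min at RT, pH 7.5. Remaining NADPH coupled via diaphorase/resazurin to fluorescence (540/590 nm); concentration-response curves normalized to no-enzyme control.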
TrxR1 inh: blocks rat thioredoxin reductase 1; Potency, µM (doses to about 114 µM), usual class: inhibitors; O89049; 1% of 390,000 active; recombinant rTrxR1, NADPH fluorescence consumption, selenite substrate; AID 588453; further: nearly all actives have a fitted effect of over 65% in size
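Rat TrxR1 (90 nM in the dispensed reagent) was pre-reduced with 400 uM NADPH for 5 min at room temperature, then incubated with compound for 15 min. After 400 uM selenite was added, NADPH fluorescence (Ex 340/Em 450 nm) was followed for 8 min.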
IDH1 autofl: autofluorescence interference, mutant IDH1 hit counter-screen. shares compounds with IDH1 R132H inh. Resorufin detection reagent fluorescence interference, cell-free. inhibition of signal, % at 51.2 µM. 750 tested, under 10 active
WT IDH1 inh: inhibits human wild-type IDH1, mutant selectivity check. shares compounds with IDH1 R132H inh. WT IDH1 enzyme, NADPH diaphorase/resazurin fluorescence. 9% of 750 active. Potency, µM (series often up to 115 µM), actives largely listed as inhibitors; further: nearly all actives have a fitted effect of over 55% in size
Target sequence (O75874 whole entry, looked up): as the sequence (O75874 whole entry R132H, stated change not applied) above, with H132R counted along it
IDH1 R132H conf: inhibits human mutant IDH1 enzyme in cherrypick confirmation. AID 624002. Potency, µM (doses to about 76.6 µM), hits mostly inhibitors. shares compounds with IDH1 R132H inh. 83% of 750 active. IDH1 R132H enzyme, NADPH diaphorase/resazurin fluorescence; further: nearly all actives have a fitted effect of over 50% in size
Hits are given with their value; [ ] = remark or other dose. The call rests on the fitted dose curve; in most records, active means well fitted curve in the direction sought with a large enough effect; inconclusive means small, poorly fitted or top-dose-only effect, or another doubt; inactive means no such curve, though single readings can be large; an effect the other way counts as inactive or inconclusive.

O=S(=O)(Nc1ccc(Cl)nn1)c1ccccc1 was read as VDR inhibitor inactive, Sfp PPTase inh inactive, PLK1 PBD inh inactive, TrxR1 substrate inactive, IDH1 R132H inh inactive and TrxR1 inh inactive.
Screening CCN(CC)CCNC(=O)C(=O)NCC(c1cccnc1)N1CCN(c2ccccc2)CC1 (stereo not drawn) returned VDR inhibitor inactive, TrxR1 substrate inactive[11.4 µM], IDH1 R132H inh inactive and TrxR1 inh inactive.
CCc1ccc(C2c3c(-c4ccccc4)n[nH]c3C(=O)N2c2ccc(C(=O)O)cc2)cc1 (stereo not drawn) was read as VDR inhibitor inconclusive, TrxR1 substrate inactive, IDH1 R132H inh 35.5µM, TrxR1 inh inactive, IDH1 autofl inactive, WT IDH1 inh 25.1µM and IDH1 R132H conf 7.08µM.
Screening COc1ccc([C@@H]2CC(=O)c3c(O)cc(O[C@@H]4O[C@H](CO)[C@@H](O)[C@H](O)[C@H]4OC4O[C@@H](C)[C@H](O)[C@@H](O)[C@H]4O)cc3O2)cc1O (stereo partly drawn) returned VDR inhibitor inactive and Sfp PPTase inh inactive.
For CCOc1cc(/C=C2/C(=O)ON=C2C)ccc1OCc1ccccc1F the results were VDR inhibitor inactive, Sfp PPTase inh 20µM, PLK1 PBD inh 0.84µM, TrxR1 substrate inactive[11.4 µM], IDH1 R132H inh 21µM, TrxR1 inh inactive[11.4 µM], IDH1 autofl inactive, WT IDH1 inh inconclusive and IDH1 R132H conf 28µM.
COc1cc(C2c3c(-c4ccc(C)cc4)n[nH]c3C(=O)N2c2ccc(F)cc2)ccc1O (stereo not drawn) was read as VDR inhibitor inactive, TrxR1 substrate inactive, IDH1 R132H inh inconclusive, TrxR1 inh inactive, IDH1 autofl inactive, WT IDH1 inh inactive and IDH1 R132H conf 25.1µM.
Screening COC(=O)c1ccc(NC(=S)NNC(=O)c2ccccc2)cc1 returned VDR inhibitor inactive, Sfp PPTase inh inconclusive, PLK1 PBD inh inconclusive, TrxR1 substrate inactive, IDH1 R132H inh inactive and TrxR1 inh inactive.
`Cc1c(OC(C(=O)O)c2ccccc2)ccc2c(-c3ccccc3)cc(=O)oc12` (stereo not drawn) gave VDR inhibitor inactive, Sfp PPTase inh inactive, PLK1 PBD inh inactive, TrxR1 substrate inactive, IDH1 R132H inh inconclusive, TrxR1 inh inactive, IDH1 autofl inactive, WT IDH1 inh inactive and IDH1 R132H conf 13µM.
`Nc1nc(Nc2cccc(F)c2)nc(NCc2ccco2)c1[N+](=O)[O-]` gave VDR inhibitor inactive, Sfp PPTase inh inactive, PLK1 PBD inh inactive, TrxR1 substrate inactive, IDH1 R132H inh inconclusive, TrxR1 inh inactive, IDH1 autofl inactive, WT IDH1 inh inactive and IDH1 R132H conf 32µM.
Screening CCN(CC)C(=O)c1sc2c(c1C)c(=O)n(CCc1ccccc1)c(=O)n2Cc1cc(C)ccc1C returned VDR inhibitor inactive, TrxR1 substrate inactive, IDH1 R132H inh 10µM, TrxR1 inh inactive, IDH1 autofl inactive, WT IDH1 inh inactive and IDH1 R132H conf 8.9µM.
CCC(=O)Oc1ccc2c(=O)c(-c3ccc4ccccc4n3)c(CC)oc2c1C was read as VDR inhibitor inactive, Sfp PPTase inh inactive, PLK1 PBD inh inactive, TrxR1 substrate inactive, IDH1 R132H inh 52µM, TrxR1 inh inactive, IDH1 autofl inactive, WT IDH1 inh inactive and IDH1 R132H conf 7.1µM.
`O=C(Nc1ccc(Cl)cc1Cl)c1ccc2c(c1)OCCO2` gave VDR inhibitor inactive, PLK1 PBD inh inactive, TrxR1 substrate inactive, IDH1 R132H inh inactive and TrxR1 inh inactive.
O=[N+]([O-])c1cccc(C(=Nc2ccccc2)NO)c1 was read as VDR inhibitor inactive, Sfp PPTase inh inactive, PLK1 PBD inh inactive, TrxR1 substrate inactive, IDH1 R132H inh inactive and TrxR1 inh inactive.
Screening O=C(NC1CCCCC1)C(c1cccs1)N(C(=O)c1ccccn1)c1ccccc1 (stereo not drawn) returned VDR inhibitor inactive, Sfp PPTase inh inactive, PLK1 PBD inh inactive, TrxR1 substrate inactive, IDH1 R132H inh inconclusive, TrxR1 inh inactive, IDH1 autofl inactive, WT IDH1 inh inactive and IDH1 R132H conf inconclusive.
`COc1ccc(OC)c(N(C(=O)c2snc(C(N)=O)c2N)C(C(=O)NCc2ccccc2)c2ccc(O)cc2)c1` (stereo not drawn) gave VDR inhibitor inactive, Sfp PPTase inh inactive, PLK1 PBD inh inactive, TrxR1 substrate inactive, IDH1 R132H inh inconclusive, TrxR1 inh inactive, IDH1 autofl inactive, WT IDH1 inh inactive and IDH1 R132H conf 22µM.
For Cc1c(CCC(C)C)c(-n2ccnc2C)n2c(nc3ccccc32)c1C#N the results were VDR inhibitor inactive, Sfp PPTase inh inactive, PLK1 PBD inh inactive, TrxR1 substrate inactive, IDH1 R132H inh inconclusive, TrxR1 inh inactive, IDH1 autofl inactive, WT IDH1 inh inactive and IDH1 R132H conf inconclusive.
Screening O=C(NC(=S)Nc1ccc(O)cc1)c1cncc(Br)c1 returned VDR inhibitor inactive, PLK1 PBD inh inactive, TrxR1 substrate inactive, IDH1 R132H inh inactive and TrxR1 inh inconclusive.
Cn1c(=O)c2cc(NC(=S)NC3CC3)ccc2n1Cc1cccc(C(F)(F)F)c1 was read as PLK1 PBD inh inactive.
Screening O=C1CCSC2(C(=O)N(Cc3ccc(F)cc3)c3ccccc32)N1c1ccc(Cl)cc1 (stereo not drawn) returned VDR inhibitor inactive, TrxR1 substrate inactive, IDH1 R132H inh inconclusive, TrxR1 inh inactive, IDH1 autofl inactive, WT IDH1 inh inactive and IDH1 R132H conf 20µM.
Screening COc1cc2c(cc1OC)C1CCC3=C([C@H](C)OC3=O)N1CC2 (stereo partly drawn) returned VDR inhibitor inactive and Sfp PPTase inh inactive.
`CC(C)C[C@H](NC(=O)c1[nH]cnc1C(=O)N[C@@H](C)c1ccccc1)C(=O)OC(C)(C)C` gave VDR inhibitor inactive, Sfp PPTase inh inactive, PLK1 PBD inh inactive, TrxR1 substrate inactive, IDH1 R132H inh 17.8µM, TrxR1 inh inactive, IDH1 autofl inactive, WT IDH1 inh inactive and IDH1 R132H conf 20µM.
